Potency data for 6 compounds are collected here from PubChem BioAssay (Tox21).

Several values for one entry are separate records, joined by “and”; a condition that tells them apart may be missing. Equal values may be shown once. Results filed as inconclusive are left out. Activity calls are given as the source filed them. Unless noted, calls follow the shape of the full dose curve.

Test [1] is described as follows: Nuclear factor erythroid 2-related factor 2/antioxidant responsive element (Nrf2/ARE) small molecule agonists: luciferase reporter gene qHTS assay in human keratinocytes (AID 1919969). Also: nearly all actives have a fitted effect of over 35% in size. Also: potency is read from the fitted curve at half-maximal effect.
The target of test [2] is KiSS-1 receptor (Homo sapiens) (UniProt Q969F8). Put plainly: Human kisspeptin (KISS1R) small molecule agonists, calcium flux assay in KISS1R-HEK293 cells (AID 1920064; active = well fitted activation curve with a large enough effect in the repeat runs). An outline of the steps:
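Kinetic calcium assay, 1 s sampling over 3 min at Ex/Em 480/540, in HEK293 cells engineered with human KISS1R; compounds delivered in DMSO after 1 h dye loading.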

The nature of test [3]: G protein-coupled receptor (GPCR) small molecule agonists, calcium flux assay: HEK293 wild type cell line counter screen (AID 1920065). An outline of the steps: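 Calcium-sensitive dye, loaded 1 h at 37 C into cells cultured 18 h, reports compound-evoked calcium release as fluorescence (Ex/Em 480/540), measured over 3 min. Agonist mode; 15-point titrations, triplicate.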
Test [4] in a line: p53 small molecule agonists, cell-based qHTS assay with human liver microsomes (AID 1963577). An outline of the steps: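 Compounds act here after metabolic activation: human liver microsomes and NADPH, both at 0.5 mg/mL final, were co-added to p53RE-bla cells. Incubation ran 16 h at 37 C, followed by LiveBLAzer detection.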
A short description of test [5]: p53 small molecule agonists, cell-based qHTS assay with human liver microsomes: qHTS cell viability counter screen (AID 1963579). Also: nearly all actives have a fitted effect of over 45% in size. In short, it runs like this: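 Cells carrying the p53 response-element beta-lactamase reporter are treated for 16 h at 37 C with test compounds in the presence of human liver microsomes and NADPH (both 0.5 mg/mL final); ATP-based CellTiter-Glo luminescence then reports viability.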

Test [6] can be described thus: p53 small molecule agonists, cell-based qHTS assay: qHTS cell viability counter screen (AID 1963581). Also: nearly all actives have a fitted effect of over 45% in size. In short, it runs like this:
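Following 5 h attachment, HCT-116 p53RE-bla cells took up compound for 16 h at 37 C; the reporter was read with B/G FRET substrate (2 h RT), and viability then via CellTiter-Glo ATP luminescence.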

Test [7] in a line: p53 small molecule agonists, cell-based qHTS assay (AID 1963582; active = well fitted activation curve with a large enough effect in the signal ratio in the repeat runs, not every such curve was filed as active; the % refers to the signal ratio). In short, it runs like this:
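In this cell-based concentration-response screen, a p53 response element drives beta-lactamase; cells received DMSO-borne compounds after 5 h culture and were incubated a further 16 h before FRET substrate development.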

Test [8] concerns the target 5-hydroxytryptamine receptor 2A (Homo sapiens) (UniProt P28223). Put plainly: 5-hydroxytryptamine receptor 2A (HTR2A) small molecule antagonists, cell-based qHTS assay (AID 1963586). Also: nearly all actives have a fitted effect of over 45% in size. An outline of the steps: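 Antagonist-mode intracellular calcium assay: DOI (4 nM) added after 5 min compound pre-incubation at room temperature to dye-loaded HTR2A-CHO cells. Fluorescence followed for 3 min, sampled every second.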

Test [9] shares this target. Put plainly: 5-hydroxytryptamine receptor 2A (HTR2A) small molecule agonists, cell-based qHTS assay (AID 1963587). Also: nearly all actives have a fitted effect of over 30% in size. Also: potency is read from the fitted curve at half-maximal effect. An outline of the steps:
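CHO cells stably expressing human HTR2A, plated 18 h, loaded with calcium dye 1 h at 37 C. Agonist mode: compounds added and intracellular calcium fluorescence recorded kinetically for 2 min at 1 sec intervals.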

The target in test [10] is Muscarinic acetylcholine receptor M1 (Homo sapiens) (UniProt P11229). Description: Cholinergic receptor muscarinic 1 (CHRM1) small molecule antagonists, cell-based qHTS assay (AID 1963588). Also: nearly all actives have a fitted effect of over 40% in size. An outline of the steps:
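CHRM1-CHO calcium-flux assay, antagonist mode. Cells were seeded 18 h, dye-loaded 1 h at 37 C and given compound for 5 min at RT, then acetylcholine was added at 50nM. FDSS fluorescence was read 3 min; 15 concentrations, three runs.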

Test [11] has the same target. Put plainly: Cholinergic receptor muscarinic 1 (CHRM1) small molecule agonists, cell-based qHTS assay (AID 1963589). Also: nearly all actives have a fitted effect of over 35% in size. An outline of the steps:
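Measures agonist-induced intracellular calcium rise. Stable human CHRM1 CHO line, 1 h dye load at 37 C, compounds from DMSO, kinetic fluorescence read.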

A short description of test [12]: cAMP Responsive Elements (CRE) small molecule antagonists, cell-based qHTS assay (AID 1963591; active = well fitted inhibition curve with a large enough effect in the signal ratio in the repeat runs, not every such curve was filed as active; the % refers to the signal ratio). In short, it runs like this: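 HEK293T cells carrying a CRE-driven beta-lactamase reporter receive compound and NKH477 (0.25 uM final) for 3 h. Fluorescence from LiveBLAzer B/G FRET substrate is read after 2 h at room temperature.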
The target in test [13] is Beta-2 adrenergic receptor (Homo sapiens) (UniProt P07550). Put plainly: Adrenergic beta2 receptor (ADRB2) small molecule antagonists, cell-based qHTS assay (AID 1963592). Also: series mostly up to about 92 µM; nearly all actives have a fitted effect of over 50% in size. In short, it runs like this:
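Cells (CHO, stable ADRB2 overexpression) incubated 18-20hr at 37C; compounds added from DMSO; agonist mix (1nM isoproterenol, 100uM IBMX, 25uM Ro-20-1724) added; 0.5hr RT; d2-cAMP and anti-cAMP-cryptate added; 1hr RT; 665/615 nm read.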

The target is the same in test [14]. Put plainly: Adrenergic beta2 receptor (ADRB2) small molecule agonists, cell-based qHTS assay (AID 1963593).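 Also: CHO cells stably overexpressing human ADRB2.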 An outline of the steps: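 CHO cells stably over-expressing ADRB2 were plated overnight at 37C, then dosed with compounds plus a stimulation mix containing 100uM IBMX and 25uM Ro-20-1724 for 0.5hr at room temperature. cAMP was measured by HTRF competition, 1hr.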

The target in test [15] is D(2) dopamine receptor (Homo sapiens) (UniProt P14416). Description: Dopamine D2 receptor (DRD2) small molecule agonists, cell-based qHTS assay (AID 1963594). Also: nearly all actives have a fitted effect of over 35% in size. In short, it runs like this:
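HEK293 cells stably expressing human DRD2, pre-treated with PDE inhibitor Ro20-1724 (0.1 mM final) and compound 10 min at room temperature, then stimulated with NKH477 (200nM […]) for 30 min. cAMP read by HTRF (665/620 nm).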

Test [16] concerns the target Gonadotropin-releasing hormone receptor (Homo sapiens) (UniProt P30968). Description: Human gonadotropin-releasing hormone receptor (GnRHR) small molecule agonists, calcium flux assay in GnRHR-HEK293 cells (AID 1920063). Also: nearly all actives have a fitted effect of over 35% in size. An outline of the steps:
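We seeded human GnRHR-expressing HEK293 cells for 18 hours, loaded them with calcium dye for an hour at 37 C, added test compounds, and recorded fluorescence intensity kinetically for three minutes.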

Test [17] can be described thus: p53 small molecule agonists, cell-based qHTS assay with rat liver microsomes: qHTS cell viability counter screen (AID 1963580). Also: nearly all actives have a fitted effect of over 45% in size. In short, it runs like this: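 Viability is assessed in parallel with the p53 reporter read: HCT-116 p53RE-bla cells receive compounds plus rat microsomes and NADPH (0.5 mg/mL final apiece), incubate 16 h at 37 C, and then CellTiter-Glo luminescence is recorded.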

Test [18] is described as follows: cAMP Responsive Elements (CRE) small molecule agonists, cell-based qHTS assay (AID 1963590). In short, it runs like this:
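A CRE-responsive beta-lactamase reporter in HEK 293T cells was used. Treatment ran 3 h at 37 C; detection used LiveBLAzer B/G FRET substrate for 2 h at room temperature.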

In test [19] the target is D(2) dopamine receptor (Homo sapiens) (UniProt P14416). Description: Dopamine D2 receptor (DRD2) small molecule antagonists, cell-based qHTS assay (AID 1963595; active = well fitted inhibition curve with a large enough effect in the signal ratio in the repeat runs, with a control signal flat; the % refers to the signal ratio). In short, it runs like this: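 DRD2-HEK293; 0.1 mM Ro20-1724; cpd 10 min RT; NKH477 200 nM + quinpirole 12 nM, 30 min RT; HTRF cAMP (cAMP-d2/anti-cAMP cryptate), 665/620 nm ratio after 1 h.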
Test [20] in a line: p53 small molecule agonists, cell-based qHTS assay with rat liver microsomes (AID 1963578). An outline of the steps:
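Read-out is beta-lactamase reporter fluorescence (LiveBLAzer, 2 h, room temperature, dark) in p53RE-bla cells treated 16 h at 37 C with compound, rat liver microsomes and NADPH, both 0.5 mg/mL final.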

D(2) dopamine receptor (Homo sapiens), sequence (P14416 whole entry, looked up): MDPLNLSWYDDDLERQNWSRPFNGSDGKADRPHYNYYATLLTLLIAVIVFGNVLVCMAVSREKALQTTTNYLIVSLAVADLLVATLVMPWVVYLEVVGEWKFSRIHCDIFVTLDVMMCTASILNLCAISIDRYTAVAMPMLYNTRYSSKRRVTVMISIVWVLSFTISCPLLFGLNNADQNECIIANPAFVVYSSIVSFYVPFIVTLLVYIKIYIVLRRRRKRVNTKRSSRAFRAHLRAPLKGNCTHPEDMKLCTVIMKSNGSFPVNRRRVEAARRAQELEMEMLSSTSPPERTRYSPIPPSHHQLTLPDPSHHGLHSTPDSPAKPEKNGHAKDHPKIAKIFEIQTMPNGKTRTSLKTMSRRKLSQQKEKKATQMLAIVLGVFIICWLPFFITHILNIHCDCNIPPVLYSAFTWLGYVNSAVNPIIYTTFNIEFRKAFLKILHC
Gonadotropin-releasing hormone receptor (Homo sapiens), sequence (P30968 whole entry, looked up): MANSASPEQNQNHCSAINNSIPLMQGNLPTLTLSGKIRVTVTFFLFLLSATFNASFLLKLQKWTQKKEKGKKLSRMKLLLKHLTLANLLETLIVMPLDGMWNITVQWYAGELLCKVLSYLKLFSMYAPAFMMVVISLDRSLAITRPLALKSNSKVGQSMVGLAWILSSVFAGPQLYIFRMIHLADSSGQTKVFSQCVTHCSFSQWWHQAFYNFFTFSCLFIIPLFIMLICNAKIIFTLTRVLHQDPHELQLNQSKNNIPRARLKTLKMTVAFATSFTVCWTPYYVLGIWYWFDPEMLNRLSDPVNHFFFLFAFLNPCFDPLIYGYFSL
KiSS-1 receptor (Homo sapiens), sequence (Q969F8 whole entry, looked up): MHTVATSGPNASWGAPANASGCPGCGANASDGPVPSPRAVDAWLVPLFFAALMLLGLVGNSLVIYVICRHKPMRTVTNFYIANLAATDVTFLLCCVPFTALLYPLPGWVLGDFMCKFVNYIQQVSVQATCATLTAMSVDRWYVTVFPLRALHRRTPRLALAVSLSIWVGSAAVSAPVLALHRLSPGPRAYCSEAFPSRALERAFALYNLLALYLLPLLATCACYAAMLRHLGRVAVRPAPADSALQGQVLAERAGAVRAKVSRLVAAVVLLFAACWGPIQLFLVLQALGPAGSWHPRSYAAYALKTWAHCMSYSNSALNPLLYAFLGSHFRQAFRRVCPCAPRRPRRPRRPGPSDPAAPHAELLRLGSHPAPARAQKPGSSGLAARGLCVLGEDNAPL
Muscarinic acetylcholine receptor M1 (Homo sapiens), sequence (P11229 whole entry, looked up): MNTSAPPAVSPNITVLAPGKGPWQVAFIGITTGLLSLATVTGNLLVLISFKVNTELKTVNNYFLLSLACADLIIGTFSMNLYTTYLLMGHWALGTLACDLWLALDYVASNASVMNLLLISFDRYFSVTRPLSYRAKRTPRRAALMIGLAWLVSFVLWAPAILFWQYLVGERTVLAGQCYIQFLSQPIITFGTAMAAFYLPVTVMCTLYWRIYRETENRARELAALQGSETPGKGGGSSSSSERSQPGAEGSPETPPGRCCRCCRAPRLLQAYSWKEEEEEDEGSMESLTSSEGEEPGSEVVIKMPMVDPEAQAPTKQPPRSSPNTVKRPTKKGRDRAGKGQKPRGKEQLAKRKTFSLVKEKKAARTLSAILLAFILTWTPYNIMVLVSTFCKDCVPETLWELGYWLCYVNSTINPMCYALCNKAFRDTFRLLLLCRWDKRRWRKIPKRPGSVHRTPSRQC
5-hydroxytryptamine receptor 2A (Homo sapiens), sequence (P28223 whole entry, looked up): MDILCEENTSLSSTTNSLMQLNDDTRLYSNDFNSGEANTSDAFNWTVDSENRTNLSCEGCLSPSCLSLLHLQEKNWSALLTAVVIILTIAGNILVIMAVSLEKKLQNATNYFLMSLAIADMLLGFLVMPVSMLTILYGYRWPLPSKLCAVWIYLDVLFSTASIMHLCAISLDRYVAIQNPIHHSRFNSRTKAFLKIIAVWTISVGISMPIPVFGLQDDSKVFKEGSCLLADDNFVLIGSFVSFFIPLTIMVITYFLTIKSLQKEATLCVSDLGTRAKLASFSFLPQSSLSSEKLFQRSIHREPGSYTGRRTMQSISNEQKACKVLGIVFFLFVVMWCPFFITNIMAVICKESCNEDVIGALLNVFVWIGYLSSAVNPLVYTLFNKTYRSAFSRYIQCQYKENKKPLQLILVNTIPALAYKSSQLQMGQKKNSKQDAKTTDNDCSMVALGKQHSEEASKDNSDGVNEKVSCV
Beta-2 adrenergic receptor (Homo sapiens), sequence (P07550 whole entry, looked up): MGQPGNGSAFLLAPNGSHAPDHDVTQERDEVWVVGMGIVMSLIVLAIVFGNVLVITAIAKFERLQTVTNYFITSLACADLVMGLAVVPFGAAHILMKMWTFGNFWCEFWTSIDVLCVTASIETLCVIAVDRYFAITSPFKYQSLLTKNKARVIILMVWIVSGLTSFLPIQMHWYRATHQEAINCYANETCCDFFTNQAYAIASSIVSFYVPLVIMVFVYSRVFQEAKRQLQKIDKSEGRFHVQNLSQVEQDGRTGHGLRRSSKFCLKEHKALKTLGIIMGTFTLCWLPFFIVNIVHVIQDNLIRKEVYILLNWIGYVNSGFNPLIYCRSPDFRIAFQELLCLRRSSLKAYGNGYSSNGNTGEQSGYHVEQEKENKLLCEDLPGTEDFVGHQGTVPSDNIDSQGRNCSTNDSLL

Regarding `Cc1ccc(-c2nc3ccc(C)cn3c2CC(=O)N(C)C)cc1`, the Potency result in test [1], in test [2], in test [3], in test [4], in test [5] and in test [6] was “inactive” each time. For the same compound, the Potency entry in [7], in test [8], in [9], in test [10], in [11] and in test [12] was “inactive” in each case. Also, the Potency entry in test [13], in [14] and in [15] was “inactive” in each case.
Consider `Clc1cccc(Cl)c1Cl`, for which the Potency result in test [1], in [16], in test [2], in [3], in [5] and in test [17] was “inactive” in each case. Besides, the Potency result in [6], in [9], in test [10], in [11], in test [18] and in [12] was “inactive” throughout. Further, the Potency entry in test [13], in [14], in test [15] and in test [19] was “inactive” each time.
On to `OC(O)C(Cl)(Cl)Cl`, for which the Potency result in test [1], in test [2], in [3], in test [4], in test [20] and in [5] was “inactive” in each case. For the same compound, the Potency entry in test [17], in test [6], in test [7], in [8], in test [9] and in test [10] was “inactive” throughout. Besides, the Potency entry in test [11], in test [18], in test [13] and in test [15] was “inactive” each time.
`Nc1ccc(Cl)cc1N`: the Potency in [1] was 31.9 µM (active) and 19.3 µM (active); in [9] it was 20.3 µM (active) and 6.16 µM (active). The Potency entry in test [2], in [3], in test [5], in test [17], in [6] and in test [8] was “inactive” in each case. Moreover, the Potency result in [10], in test [11], in [12], in test [13], in test [14] and in test [15] was “inactive” each time. The Potency result in [19] is “inactive”.
Consider `CC[n+]1ccccc1`, for which the Potency entry in test [1], in test [16], in [2], in test [3], in [5] and in test [17] was “inactive” in each case. Further, the Potency entry in test [6], in test [8], in test [9], in test [10], in test [18] and in [12] was “inactive” in each case. Further, the Potency entry in [13], in test [14] and in [19] was “inactive” each time.
With `ClC1=C(Cl)C2(Cl)C3C(Cl)C=CC3C1(Cl)C2(Cl)Cl` (stereo not given), the Potency entry in test [1], in test [16], in test [3], in [4], in test [20] and in [5] was “inactive” in each case. For the same compound, the Potency result in test [17], in test [6], in test [7], in [8], in [9] and in [10] was “inactive” in each case. The Potency entry in [11], in test [18], in [12], in test [13], in test [15] and in test [19] was “inactive” throughout.
